Assay [1] in a line: Inducers of the Endoplasmic Reticulum Stress Response (ERSR) in human glioma: Validation (AID 504836). An outline of the steps:
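Stably transfected U87-MG glioma cells carrying a GRP78-based luciferase sensor; 16 h compound incubation. Luminescence end-point read 10 min after Bright-Glo addition at room temperature.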

Assay [2] has as its target Ubiquitin carboxyl-terminal hydrolase 1 (Homo sapiens) (UniProt O94782). In words: Inhibitors of USP1/UAF1: Pilot qHTS (AID 504865). Also: nearly all actives have a fitted effect of over 35% in size. Also: potency is read from the fitted curve at half-maximal effect. The procedure, abridged:
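Kinetic fluorescence assay: 1nM USP1/UAF1, 15 min compound preincubation, then 150nM Ub-Rho; 480/540 nm.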
For orientation: Quantitative high-throughput screening tests each substance at several concentrations.

Assay [3] is described as follows: qHTS for Inhibitors of ATXN expression: Validation of Cytotoxic Assay (AID 588349). The procedure, abridged: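 Cytotoxicity counter-screen: ATP-based luminescent viability (CellTiter Glo) after 72 hr exposure of HEK293 cells to a compound titration at 37 degrees C.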
Assay [4] is described as follows: qHTS for Inhibitors of ATXN expression: Validation (AID 588378). Also: nearly all actives have a fitted effect of over 75% in size. Also: potency is read from the fitted curve at half-maximal effect. The procedure, abridged: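 Validation of ATXN2 expression inhibitors uses a cell-based luciferase fusion reporter in HEK293 cells, with 24 h compound exposure and paired viability (fluorescence) and reporter (luminescence) end-point reads.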
The target in assay [5] is DNA dC->dU-editing enzyme APOBEC-3G (Homo sapiens) (UniProt Q9HC16). In words: qHTS for inhibitors of Vif-A3G interactions: Validation (AID 588379). An outline of the steps:
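Yellow fluorescence (Ex 488, Em 500-530) of Vif-coexpressing HeLa A3G-eYFP cells, scanned by Acumen cytometer, reports blocked A3G degradation. Cells plated at 700/well overnight at 37 deg C before compound addition, then a further overnight compound incubation at 37 deg C.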

Assay [6] concerns the target Estrogen receptor (Homo sapiens) (UniProt P03372). Description: qHTS assay for small molecule antagonists of estrogen receptor alpha signaling (AID 588513; active = well fitted curve in the direction sought with a large enough effect in the signal ratio, with a control signal flat, not every such curve was filed as active; inconclusive = small, poorly fitted or top-dose-only effect, or effect the other way, or a change in a side signal; inactive = no such curve, though single readings can be large or run the other way; the % refers to the signal ratio; also: potency is read from the fitted curve at half-maximal effect). An outline of the steps:
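Cells were plated at 5000/well and incubated 4 h at 37 C. Compounds were added as 1:2 dilution series, duplicates. 17-beta-estradiol (0.5nM final) was added for 18 h before CCF4 detection.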

Assay [7] has the same target. In words: qHTS assay for small molecule agonists of estrogen receptor alpha signaling (AID 588514; calls by dose curve; also: nearly all actives have a fitted effect of over 70% in size). The procedure, abridged:
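EC50 and efficacy came from Hill fits of beta-lactamase reporter signal (CCF4 dye, 2 h at room temperature) scaled between DMSO and 20 nM 17-beta-estradiol. Agonist mode: HEK293 ER-alpha-UAS-bla cells in charcoal/dextran-stripped serum medium, 18 h compound exposure at 37 C.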

The target in assay [8] is Bile acid receptor (Homo sapiens) (UniProt Q96RI1). Description: qHTS assay for small molecule antagonists of farnesoid X receptor signaling (AID 588526; calls by dose curve). The procedure, abridged:
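Antagonist mode: titrated compounds tested against chenodeoxycholic acid stimulation (normalized to 50 uM CDCA and DMSO) in GeneBLAzer HEK293T cells for 16 h. Beta-lactamase read by CCF4 fluorescence; IC50 from Hill fits.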

The target of assay [9] is Androgen receptor (Homo sapiens) (UniProt P10275). In words: qHTS assay for small molecule antagonists of androgen receptor signaling (AID 588516; active = well fitted curve in the direction sought with a large enough effect in the signal ratio, with a control signal flat, not every such curve was filed as active; inconclusive = small, poorly fitted or top-dose-only effect, or effect the other way, or a change in a side signal; inactive = no such curve, though single readings can be large or run the other way; the % refers to the signal ratio; also: potency is read from the fitted curve at half-maximal effect). An outline of the steps:
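Antagonist-mode qHTS: inhibition of R1881 (10 nM)-driven beta-lactamase expression in GripTite HEK 293 cells is measured after 16 h; values are Hill-derived IC50s normalized between R1881 and DMSO wells.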

Assay [10] has the same target. In words: qHTS assay for small molecule agonists of androgen receptor signaling (AID 588515; active = well fitted curve in the direction sought with a large enough effect in the signal ratio, with a control signal flat; inconclusive = small, poorly fitted or top-dose-only effect, or effect the other way, or a change in a side signal; inactive = no such curve, though single readings can be large or run the other way; the % refers to the signal ratio). The conditions noted are these: AR-UAS-bla HEK293, beta-lactamase ratio, agonist 16 h; hits give high values. An outline of the steps:
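Stimulation of an AR-responsive β-lactamase reporter in GripTite HEK293 cells was measured after 16 h compound exposure at 37 °C, via CCF4 fluorescence after 2 h RT. EC50 from Hill fits, normalized to R1881 at 30 nM.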

Structures are written as SMILES. A number with no mark means an inactive call. A call without a number means that no potency is given here. Calls of active or inactive are those of the source. Unless noted, calls follow the shape of the dose curve; as a rule, active = well fitted curve in the direction sought with a large enough effect; inconclusive = small, poorly fitted or top-dose-only effect, or another doubt; inactive = no such curve, though single readings can be large; an effect the other way counts as inactive or inconclusive.

Chain of Androgen receptor (Homo sapiens) (P10275 whole entry, looked up): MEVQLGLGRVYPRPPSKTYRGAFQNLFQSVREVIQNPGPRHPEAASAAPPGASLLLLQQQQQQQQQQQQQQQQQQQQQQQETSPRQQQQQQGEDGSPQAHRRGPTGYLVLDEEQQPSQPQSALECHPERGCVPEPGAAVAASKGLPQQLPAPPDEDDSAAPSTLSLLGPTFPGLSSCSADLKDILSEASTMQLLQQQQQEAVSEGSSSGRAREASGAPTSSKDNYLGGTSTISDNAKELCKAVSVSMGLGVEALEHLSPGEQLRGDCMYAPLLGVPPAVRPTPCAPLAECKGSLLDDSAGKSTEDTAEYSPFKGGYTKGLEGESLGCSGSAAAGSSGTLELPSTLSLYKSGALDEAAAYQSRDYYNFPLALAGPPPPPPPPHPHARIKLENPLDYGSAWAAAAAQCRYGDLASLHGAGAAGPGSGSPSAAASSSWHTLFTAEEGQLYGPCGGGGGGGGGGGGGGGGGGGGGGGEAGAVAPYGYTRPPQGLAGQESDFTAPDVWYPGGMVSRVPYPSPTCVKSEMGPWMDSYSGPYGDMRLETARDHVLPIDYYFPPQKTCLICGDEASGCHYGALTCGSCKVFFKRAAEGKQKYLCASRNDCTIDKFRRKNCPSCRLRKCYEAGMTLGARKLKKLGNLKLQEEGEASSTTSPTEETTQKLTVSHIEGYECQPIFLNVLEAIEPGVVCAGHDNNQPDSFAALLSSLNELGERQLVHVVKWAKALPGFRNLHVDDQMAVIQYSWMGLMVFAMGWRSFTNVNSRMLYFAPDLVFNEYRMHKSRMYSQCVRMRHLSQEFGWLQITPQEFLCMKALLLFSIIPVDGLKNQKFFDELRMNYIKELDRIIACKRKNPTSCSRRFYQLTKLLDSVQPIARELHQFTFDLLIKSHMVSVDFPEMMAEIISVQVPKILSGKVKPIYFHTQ
Chain of Ubiquitin carboxyl-terminal hydrolase 1 (Homo sapiens) (O94782 whole entry, looked up): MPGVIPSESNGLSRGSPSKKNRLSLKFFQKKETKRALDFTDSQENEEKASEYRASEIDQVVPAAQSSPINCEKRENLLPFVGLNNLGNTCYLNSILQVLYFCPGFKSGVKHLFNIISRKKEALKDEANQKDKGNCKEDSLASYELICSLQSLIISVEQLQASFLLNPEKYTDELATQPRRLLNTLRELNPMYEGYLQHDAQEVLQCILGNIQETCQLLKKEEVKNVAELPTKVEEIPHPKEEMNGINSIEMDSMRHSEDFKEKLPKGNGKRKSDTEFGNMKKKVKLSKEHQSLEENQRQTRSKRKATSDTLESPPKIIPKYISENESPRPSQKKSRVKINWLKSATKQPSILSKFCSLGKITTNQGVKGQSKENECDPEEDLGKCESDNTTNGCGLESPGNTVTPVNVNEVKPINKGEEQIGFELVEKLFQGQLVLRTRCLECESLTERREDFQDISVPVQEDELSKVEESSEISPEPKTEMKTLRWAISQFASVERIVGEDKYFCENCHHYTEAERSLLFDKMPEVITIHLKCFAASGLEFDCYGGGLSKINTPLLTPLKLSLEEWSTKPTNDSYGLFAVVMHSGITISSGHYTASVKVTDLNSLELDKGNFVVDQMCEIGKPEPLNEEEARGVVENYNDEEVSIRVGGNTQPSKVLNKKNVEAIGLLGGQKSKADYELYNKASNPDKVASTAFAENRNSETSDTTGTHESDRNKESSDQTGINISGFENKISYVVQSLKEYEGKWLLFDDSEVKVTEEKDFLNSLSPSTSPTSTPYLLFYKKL
Chain of DNA dC->dU-editing enzyme APOBEC-3G (Homo sapiens) (Q9HC16 whole entry, looked up): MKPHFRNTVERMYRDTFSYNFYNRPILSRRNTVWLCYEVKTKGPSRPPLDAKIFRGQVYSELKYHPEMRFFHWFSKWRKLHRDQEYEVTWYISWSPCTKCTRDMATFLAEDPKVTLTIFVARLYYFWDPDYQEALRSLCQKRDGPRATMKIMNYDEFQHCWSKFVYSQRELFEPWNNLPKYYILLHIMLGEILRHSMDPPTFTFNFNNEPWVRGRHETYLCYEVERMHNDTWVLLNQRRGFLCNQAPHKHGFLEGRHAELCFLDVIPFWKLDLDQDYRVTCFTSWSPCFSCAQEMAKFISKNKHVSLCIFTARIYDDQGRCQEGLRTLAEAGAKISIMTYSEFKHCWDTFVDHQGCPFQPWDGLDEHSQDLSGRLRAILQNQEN
Chain of Estrogen receptor (Homo sapiens) (P03372 whole entry, looked up): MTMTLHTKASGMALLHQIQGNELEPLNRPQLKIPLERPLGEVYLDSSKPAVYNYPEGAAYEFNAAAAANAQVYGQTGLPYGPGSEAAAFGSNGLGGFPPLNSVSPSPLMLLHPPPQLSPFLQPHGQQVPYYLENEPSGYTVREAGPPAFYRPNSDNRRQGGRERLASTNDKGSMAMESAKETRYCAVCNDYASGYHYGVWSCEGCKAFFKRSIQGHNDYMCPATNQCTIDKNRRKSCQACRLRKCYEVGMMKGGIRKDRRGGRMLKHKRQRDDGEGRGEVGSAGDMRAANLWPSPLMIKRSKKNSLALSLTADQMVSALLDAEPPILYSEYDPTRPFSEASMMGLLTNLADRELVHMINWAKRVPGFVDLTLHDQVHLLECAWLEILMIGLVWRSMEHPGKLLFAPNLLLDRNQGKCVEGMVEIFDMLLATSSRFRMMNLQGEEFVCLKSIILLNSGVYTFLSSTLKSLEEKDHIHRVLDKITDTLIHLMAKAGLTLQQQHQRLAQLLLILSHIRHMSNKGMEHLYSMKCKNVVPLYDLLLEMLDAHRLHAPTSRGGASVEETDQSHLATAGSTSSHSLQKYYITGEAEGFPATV
Chain of Bile acid receptor (Homo sapiens) (Q96RI1 whole entry, looked up): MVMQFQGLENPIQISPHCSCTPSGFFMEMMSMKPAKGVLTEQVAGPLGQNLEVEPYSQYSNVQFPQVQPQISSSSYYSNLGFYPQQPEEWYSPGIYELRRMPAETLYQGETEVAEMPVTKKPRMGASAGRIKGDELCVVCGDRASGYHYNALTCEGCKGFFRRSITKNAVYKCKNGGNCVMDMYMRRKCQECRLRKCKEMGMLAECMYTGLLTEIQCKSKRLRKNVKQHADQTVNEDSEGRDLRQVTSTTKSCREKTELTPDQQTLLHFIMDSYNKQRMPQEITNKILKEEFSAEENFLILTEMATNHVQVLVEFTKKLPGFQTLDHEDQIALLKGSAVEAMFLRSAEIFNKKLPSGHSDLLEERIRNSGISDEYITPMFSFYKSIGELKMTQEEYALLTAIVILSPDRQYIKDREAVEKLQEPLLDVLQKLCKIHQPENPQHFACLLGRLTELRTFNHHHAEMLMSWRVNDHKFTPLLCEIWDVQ

On to `O=C1CCCN1CC#CCN1CCCC1`, for which the Potency entry in [1], in assay [2] and in assay [4] was “inactive” throughout. Moreover, the outcome in assay [3] and in [5] was inactive.
With `NC1CC1c1ccccc1` (stereo not drawn), the Potency entry in assay [2] and in assay [4] was “inactive” throughout. For the same compound, in assay [3], the compound was called inactive.
Regarding `CCC(=O)OC1CCC2C3CCC4=CC(=O)CC[C@@]4(C)C3CC[C@]12C` (stereo partly drawn), the Potency entry in [2] was “inactive”.
Regarding `CCCCCCCCCC(CC)c1ccc(S(=O)(=O)O)cc1` (stereo not drawn), in assay [2], the Potency was 79.4 µM (active).
In the case of `C[C@]12N[C@H](Cc3ccccc31)c1ccccc12`, the Potency entry in [2] and in [4] was “inactive” each time. The outcome in [3] was inactive.
As to `NC1=NC(=O)N2CC12` (stereo not drawn), in [2], the Potency result was “inactive”.
For the compound `CN(C)[C@@H]1C(=O)C(C(N)=O)=C(O)[C@@]2(O)C(=O)C3=C(O)c4c(O)cccc4[C@@](C)(O)[C@H]3[C@H](O)[C@@H]12`, the Potency result in assay [2] was “inactive”.
With `S=C(NC1CCCCC1)N1CCC(c2cnc[nH]2)CC1`, the Potency result in assay [1], in [2] and in [4] was “inactive” throughout. Also, the call in assay [3] and in [5] was inactive.
Consider `O=C(O)Cc1cnc[nH]1`, for which the Potency result in assay [2] and in assay [4] was “inactive” throughout. Moreover, in assay [3], the call was inactive.
With `C#CCOC(=O)C1=CCCN(C)C1`, the Potency entry in [1], in [2] and in assay [4] was “inactive” throughout. Also, the result in assay [3] and in assay [5] was inactive.
`NCc1cc(=O)[nH]o1`: the Potency result in assay [1], in assay [2] and in [4] was “inactive” each time. Moreover, the result in [3] and in [5] was inactive.
For `O=[N+]([O-])c1ccc([As](=O)(O)O)cc1`, the Potency entry in assay [2] is “inactive”.
As to `Cc1ccc(Cl)c(O)c1`, in [2], the Potency result is “inactive”.
Turning to `C[C@]12CCC(=O)C(O)=C1CC[C@@H]1[C@H]3CCC(=O)[C@@]3(C)CC[C@@H]12`, in assay [2], the Potency entry was “inactive”.
Turning to `Cn1cnc(CCN)c1`, the Potency entry in assay [2] and in [4] was “inactive” in each case. In addition, the compound was classed as inactive in assay [3].
Turning to `CC[C@@]1(O)C(=O)OCc2c1cc1n(c2=O)Cc2cc3ccccc3nc2-1`, the Potency entry in [2] and in assay [4] was “inactive” each time. The result in assay [5] was inactive.
With `CCCN1CCC[C@H](c2cccc(O)c2)C1`, the Potency result in assay [2] and in [4] was “inactive” each time. Further, in assay [3], the result was inactive.
For the compound `Cc1nc(-c2ccc(-c3ccc(C(=O)N4CCc5cc6c(cc54)C4(CCN(C)CC4)CO6)cc3)c(C)c2)no1`, in assay [5], the call was inactive.
`O=C(O)COc1ccccc1`: the Potency entry in [2] and in assay [6] was “inactive” each time. Also, the call in assay [7] was inactive.
In the case of `CNCCc1c[nH]c2ccc(O)cc12`, the Potency result in assay [2] and in [4] was “inactive” in each case. For the same compound, the call in assay [3] and in [5] was inactive.
For `CCOC(=O)c1cncn1[C@H](C)c1ccccc1`, the Potency entry in [2] is “inactive”. Also, the compound was called inactive in assay [5].
Consider `CC(=O)NCCc1c[nH]c2ccccc12`, for which the Potency entry in [2] and in assay [4] was “inactive” throughout. For the same compound, the compound was called inactive in assay [3] and in assay [5].
In the case of `c1ccc2sc(C3(N4CCCCC4)CCCCC3)cc2c1`, the Potency entry in assay [2] and in assay [4] was “inactive” in each case. The call in assay [3] and in [5] was inactive.
Turning to `COc1ccc(C(=O)c2c(C)n(CCN3CCOCC3)c3cc(I)ccc23)cc1`, the compound was classed as inactive in [5].
On to `C[C@H]1CCCC=CC2C[C@H](O)C[C@@H]2[C@H](O)C=CC(=O)O1` (stereo partly drawn), for which the result in assay [5] was inactive.
For the compound `O=C(O)C(Cl)Cl`, the Potency result in assay [2] and in assay [6] was “inactive” each time. Besides, the result in [7] was inactive.
Consider `Clc1cnc(Oc2ccc(Oc3ncc(Cl)cc3Cl)cc2)c(Cl)c1`, for which the Potency result in [2] and in assay [4] was “inactive” in each case. Further, the result in [3] and in assay [8] was inactive.
Regarding `CC1=NN=C(c2ccc(N)cc2)c2cc3c(cc2C1)OCO3`, the Potency entry in assay [2] and in assay [4] was “inactive” throughout. In addition, the result in [3] and in assay [5] was inactive.
As to `CCCN1CCO[C@@H]2c3cc(O)ccc3OC[C@@H]21`, the Potency result in [2] was “inactive”. Also, in assay [5], the compound was called inactive.
`NCCc1c[nH]c2ccc(O)cc12`: the Potency entry in assay [2] and in assay [4] was “inactive” each time. The compound was classed as inactive in [3] and in [5].
Turning to `NC(=O)CN1CC(O)CC1=O` (stereo not drawn), the Potency result in [2] and in assay [4] was “inactive” throughout. Moreover, the outcome in [3] was inactive.
Turning to `C[C@@H](N)Cc1cnc[nH]1`, the Potency result in assay [2] and in assay [4] was “inactive” each time. Moreover, the outcome in [3] and in [5] was inactive.
On to `CN[C@@H]1C[C@@H](c2ccc(Cl)c(Cl)c2)c2ccccc21`, for which, in assay [2], the Potency result is “inactive”. In addition, in assay [4], the Potency was 20 µM (active).
With `C1CCC(NC2CCCCC2)CC1`, the Potency entry in assay [2] and in assay [6] was “inactive” throughout. The compound was called inactive in assay [7].
As for `CC(=O)[O][Hg][c]1ccccc1`, the Potency is 50.1 µM (active) in assay [2], 2.24 µM [inconclusive] (active) in assay [6] and 2.24 µM (active) in [9].
Consider `CCCCc1ccc(C(=O)O)nc1`, for which the Potency result in [2] and in assay [4] was “inactive” in each case. Further, the outcome in [3] and in assay [5] was inactive.
For `O=C(O)CCCOc1ccc(Cl)cc1Cl`, the Potency result in assay [2] and in assay [9] was “inactive” in each case. For the same compound, in [10], the activation was -19.7%.
On to `Oc1ccc2c3c1O[C@H]1c4[nH]c5c(c4C[C@@]4(O)[C@@H](C2)N(CC2CC2)CC[C@]314)C[C@@]1(O)[C@H]2Cc3ccc(O)c4c3[C@@]1(CCN2CC1CC1)[C@H]5O4`, for which the Potency result in [2] and in assay [4] was “inactive” each time.
Consider `O=c1cccc2n1CC1CNC[C@H]2C1`, for which the compound was classed as inactive in assay [5].
Regarding `Cc1cc(O)ccc1Cl`, the Potency entry in [2] and in [6] was “inactive” each time. In addition, the call in assay [7] and in assay [8] was inactive.
Take `O=[N+]([O-])c1c2ccccc2cc2ccccc12`: the Potency result in [6] is “inactive”.
Consider `NCCc1c[nH]c2ccccc12`, for which the Potency result in assay [2] and in assay [4] was “inactive” throughout. The compound was classed as inactive in assay [3].
As for `CCCCCC[C@H]1C(=O)O[C@H](C)[C@H](NC(=O)c2cccc(NC=O)c2O)C(=O)O[C@@H](C)[C@@H]1OC(=O)CC(C)C`, the compound was called inactive in assay [5] and in [7].
With `NC(=NCCC[C@H](N)C(=O)O)N[N+](=O)[O-]`, the Potency result in assay [2] and in assay [4] was “inactive” each time. In addition, the compound was classed as inactive in assay [3] and in assay [5].
As for `O=S(=O)(O)C(F)(F)C(F)(F)C(F)(F)C(F)(F)F`, the Potency entry in assay [6] was “inactive”.
For `Cc1c(C(=O)c2cccc3ccccc23)c2cccc3c2n1[C@H](CN1CCOCC1)CO3`, in [4], the Potency was 15.8 µM (active).

The values are drawn from PubChem BioAssay (NCATS).
